# HepG2 viability = HepG2 cytotoxicity, counter-screen for TGF-b inhibitors | AID 588856 | Potency, µM (doses to about 46.1 µM), inactives show at the top dose activity change, negative = cytotoxicity, most hits filed as cytotoxic | HepG2 CAGA-GFP viability, ATP luminescence, 18 h | 410,000 compounds, 0.76% hits
#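 HepG2 CAGA-GFP cells (1000/well, DMEM with 1% FBS) received compound, then TGF-beta at 500 pg/mL final, and were incubated 18 hours at 37 degrees C. Viability was read by CellTiter-Glo luminescence. Media-only wells were set as complete cell-killing and DMSO as no toxicity.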
# A549 viability = A549 cytotoxicity, counter-screen for Nrf2 inhibitors. A549 ARE-Fluc cells, CellTiter-Fluor viability, 18-24 h. Potency, µM (top dose mostly 46 µM), for the others: at the highest dose activity change, negative = cytotoxicity, usual class: inhibitors. AID 504648. 390,000 compounds, 0.16% hits; further: on the % scale 0 is the no-effect control and ±100 the full control effect
#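 Cytotoxicity counterscreen: CellTiter-Fluor fluorescence was measured in A549 ARE_Fluc cells after 18-24 h of compound exposure in a concentration series. The subsequent BugLite luminescent read reports ARE-luciferase activity.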
# TGFb SMAD3 inh = blocks TGF-b signaling; AID 588855; HepG2 CAGA-GFP TGF-b/SMAD3 reporter, GFP fluorescence, 18 h; TGF-beta stimulated, 500 pg/mL final; Potency, µM (series often up to 46.1 µM), for inactives: top-dose activity, negative = inhibition, hits mostly inhibitors; 410,000 compounds, 1.2% hits; further: on the % scale 0 is the no-effect control and ±100 the full control effect; nearly all actives have a fitted effect of over 65% in size
#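 First, reporter cells (HEPG2 CAGA-GFP) rested 2 h at 37 degrees C. Next, compounds were pinned in and TGF-beta added to 500 pg/mL final. After 18 h, GFP was imaged per cell and summed per well.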
# ATXN2 expr inh = reduces ATXN2 reporter expression in HEK-293 cells; HEK-293 ATXN2-luciferase reporter, luminescence, 24 h; Potency, µM (doses to about 57 µM), without a hit: top-dose activity change, negative = inhibition, most hits filed as inhibitors; 360,000 compounds, 0.72% hits; further: on the % scale 0 is the no-effect control and ±100 the full control effect; nearly all actives have a fitted effect of over 55% in size
#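 ATXN2-luciferase reporter cells (luciferase flanked by upstream and downstream ATXN2 gene portions) were treated 24 h at 37 °C with compounds at up to 57 uM. SteadyGlo luminescence gave expression; GF-AFC fluorescence gave viability.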
# Nrf2 block = Nrf2 pathway inhibition; A549 ARE-Fluc reporter, luciferase luminescence, 18-24 h; AID 504444; 360,000 compounds, 2.1% hits; Potency, µM (titrated, usually from 46 µM), for inactives: at the top dose activity change, negative = inhibition, most hits filed as inhibitors; further: on the % scale 0 is the no-effect control and ±100 the full control effect; nearly all actives have a fitted effect of over 60% in size
#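 Reporter: ARE-Fluc in A549. Exposure: 18-24 h, 37 °C, 5% CO2, 5% FBS OPTI-MEM. Readouts: fluorescent cytotoxicity (CellTiter-Fluor), then luminescent Nrf2 signal after BugLite.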
# ATXN viability = reduces viability in counter-screen for ATXN expression inhibitors; S2 cells (HEK-293 line with an ATXN2-luciferase reporter) viability, CellTiter-Fluor protease fluorescence, 24 h; Potency, µM (titrated, usually from 56.7 µM), most hits filed as cytotoxic; 400,000 compounds, 0.49% hits; AID 651635; further: nearly all actives have a fitted effect of over 40% in size
# * marks the source's active call; other numbers are inactive results; i = inactive; ? = inconclusive; nt = no result shown; ! = repeats disagree. Only some compounds are listed: those with a hit (about 3.8% of all), similar ones and a draw of the others. The call rests on the fitted dose curve; in most records, active means well fitted curve in the direction sought with a large enough effect; inconclusive means small, poorly fitted or top-dose-only effect, or another doubt; inactive means no such curve, though single readings can be large; an effect the other way counts as inactive or inconclusive. Potency means the concentration at half of the fitted maximal effect.
SMILES,HepG2 viability,A549 viability,TGFb SMAD3 inh,ATXN2 expr inh,Nrf2 block,ATXN viability
Cc1c(C(=O)O)sc2ncnc(N3CCCCC3C)c12 (stereo unspecified),-8.4%,-29.0%,-1.4%,2.4%,?,i
CC(C)C(=O)NC(c1cccs1)c1cc([N+](=O)[O-])c2cccnc2c1O (stereo unspecified),-33.5%,?,?,?,20.6µM*,i
CN(C)CCCNc1cc(N2CCN(C3CCCCC3)CC2)c2noc3c2c1C(=O)c1ccccc1-3,15.8µM*,-17.8%,275.2%,nt,-5.2%,nt
Cc1ccc(SCCC(=O)N/N=C/c2ccncc2)cc1,4.6%,5.9%,4.2%,?,14.6µM*,i
Cc1c(C(=O)NCc2ccccc2)oc2ccc(S(=O)(=O)N3CCC4(CC3)OCCO4)cc12,-11.4%,0.8%,-1.9%,-4.4%,20.6µM*,i
CCN(CC)C(=S)SSC(=S)N(CC)CC,-56.3%,0.2%,?,?,nt,70.8µM*!
COC(=O)c1ccccc1NC(=O)Cc1nc(-c2ccc(OC)cc2)no1,17.8µM*,6.8%,?,nt,23.8%,nt
CCOC(=O)[C@@H]1[C@H]2COc3ccc(Br)cc3[C@@H]2N2C(=O)N(c3ccc(Br)cc3)C(=O)[C@]12C,0.8%,0.0%,7.08µM*,-1.9%,3.8%,i
COC(=O)C1=C(C)NC(C)=C(C(=O)OCCN2CCN(C(c3ccccc3)c3ccccc3)CC2)C1c1cccc([N+](=O)[O-])c1 (stereo unspecified),nt,nt,nt,14.1µM*,nt,?
COCCN(C(=O)CSc1nnc(-c2ccc(Cl)cc2)o1)c1c(N)n(CC(C)C)c(=O)[nH]c1=O,7.9%,-9.5%,10.3%,-0.8%,-5.8%,?
CC(=O)N1CCN(Cc2cc(=O)oc3ccccc23)CC1,-28.2%,nt,-0.3%,14.0%,nt,i
Cc1ccc(O)c(Cc2cc(C)cc(Cc3cc(C)ccc3O)c2O)c1,-89.3%,nt,22.4µM*,nt,nt,?
COc1ccc(N2CCN(C(=O)CSc3nc(-c4ccccc4)no3)CC2)cc1,1.2%,-9.8%,-23.0%,16.9%,?,i
Cc1cc(C)n(-c2ccc(C(=O)N3CCN(S(=O)(=O)c4ccc(C(C)C)cc4)CC3)cc2)n1,-13.8%,-16.6%,-1.6%,-7.0%,23.1µM*,i
O=C(Nc1cc(S(=O)(=O)N2CCOCC2)ccc1N1CCOCC1)c1ccc([N+](=O)[O-])s1,-4.1%,-8.5%,?,-35.8%,?,i
O=C(NCCc1ccccc1)c1ccc2c(c1)S(=O)(=O)N=C1CCCCCN12,-1.6%,-0.7%,-3.0%,nt,4.0%,?
Clc1nc(CN2CCCCC2)nc2sc3c(c12)CCCC3,-38.8%,9.4%,25.1µM*,nt,26.0%,?
O=[N+]([O-])c1ccc(O)c(/C=N/Nc2nc3ccccc3[nH]2)c1,-26.0%,-25.6%,?,?,?,?
O=C(CSc1c2c(nc3cc(Cl)ccc13)CCCC2)NCCN1CCOCC1,-10.6%,-5.9%,-7.9%,-21.2%,5.8%,i
COc1ccc(NC(=O)C2=C(C)Nc3nc(CCCO)nn3C2c2ccc(O)cc2)cc1 (stereo unspecified),-11.6%,9.3%,0.7%,-5.6%,nt,i
O=C(NCCc1ccc(Cl)cc1)c1cnccn1,1.6%,-2.2%,1.1%,19.8%,4.7%,i
CN1CCOC(=O)/C1=N/Nc1cc(Cl)ccc1Cl,1.2%,0.8%,7.1%,-23.7%,-22.2%,i
COc1ccc(NS(=O)(=O)c2cc(NC(=O)[C@@H](NC(=O)c3ccccc3)C(C)C)ccc2C)cc1,-3.5%,?,?,-10.3%,?,i
CC(C)(c1ccccc1)c1ccc(OCCCN2CCNCC2)cc1,22.4µM*,-2.0%,0.0%,-29.7%,8.1%,?
CCCOC(=O)c1c(-c2ccccc2)c(-c2ccccc2)nn(C)c1=O,-29.4%,-19.7%,-72.2%,nt,-9.1%,nt
SMILES,HepG2 viability,A549 viability,TGFb SMAD3 inh,ATXN2 expr inh,Nrf2 block,ATXN viability
CNCc1cc(Br)c(OCC(=O)Nc2ccccc2OC)c(OC)c1,-22.9%,-0.5%,-21.7%,-31.0%,0.0%,?
CCN(CC)C(=O)C1=C(C)N(Cc2ccc(OC)cc2)C(=O)C(CC(=O)NC2CCCCC2)C1 (stereo unspecified),4.6%,nt,5.8%,3.6%,nt,i
Cc1ccc(Cl)cc1NC(=O)Nc1cccc(OCc2cc(=O)n3ccccc3n2)c1,-9.4%,-5.1%,?,nt,nt,nt
O=S(=O)(c1cccc(Br)c1)N1CCN(c2ncnc3scc(-c4ccccc4)c23)CC1,-13.2%,8.1%,?,nt,-23.6%,i
COC(=O)c1ccccc1S(=O)(=O)Nc1cc(=O)c2ccccc2[nH]1,nt,13.1%,nt,nt,?,nt
O=C(CCCN1C(=O)/C(=C/c2ccccc2Cl)SC1=S)Nc1cccnc1,-0.6%,?,-1.4%,?,?,14.1µM*
CC(=O)N1CCc2cc(S(=O)(=O)NC3CCCc4ccccc43)ccc21 (stereo unspecified),-24.6%,-7.7%,-3.0%,-17.3%,6.31µM*,i
CN(C)CCN1C(=O)C(=O)/C(=C(/O)c2ccc(S(=O)(=O)N3CCOCC3)cc2)C1c1ccc(F)cc1 (stereo unspecified),12.6µM*,-6.0%,-4.2%,1.2%,2.5%,i
COc1cc(N2CCC(N3CCN(C)CC3)CC2)ccc1Nc1ncnc(Nc2ccccc2S(=O)(=O)C(C)C)n1,nt,nt,nt,27.3µM*,nt,nt
Cc1ccc(-c2csc3ncnc(N4CCc5ccccc5C4)c23)cc1,24.5%,-7.2%,-2.4%,-5.6%,?,i
Cn1nnnc1Sc1ncnc2scc(-c3cccc(N)c3)c12,nt,-1.1%,nt,nt,4.5%,nt
COc1ccc2c(C#CCCO)c(-c3ccc(S(C)(=O)=O)cc3)sc2c1,-2.6%,-6.0%,-6.7%,-24.8%,?,i
O=C(O)CC(SCC(=O)Nc1ccc(Cl)c(S(=O)(=O)N2CCOCC2)c1)C(=O)O (stereo unspecified),4.1%,-7.3%,15.9%,-3.8%,-6.5%,i
Cc1ccccc1OCC(=O)Nc1ccc(Cc2ccncc2)cc1,-25.8%,4.6%,-31.5%,?,13µM*,i
CC(NC(=O)CN1C(=O)NC(Cc2ccccc2)(Cc2ccccc2)C1=O)C12CC3CC(CC(C3)C1)C2 (stereo unspecified),-61.2%,?,-6.1%,?,25.9µM*,?
Cc1cc(OCC(=O)Nc2ccc(N3CCN(C(=O)c4ccco4)CC3)cc2)cc(C)c1Cl,-6.2%,-21.3%,?,-28.2%,8.2µM*,?
O=C(c1ccc(Cl)c(S(=O)(=O)N2CCCCCC2)c1)N1CCN(c2ccccc2O)CC1,-2.0%,-14.7%,?,-10.5%,18.4µM*,i
CCCCNC(=O)[C@@H]1CC=C[C@@H]2CCN(Cc3ccccc3)C(=O)[C@@H]21,-4.2%,nt,-3.6%,nt,nt,nt
